This experiment concerns the target HPRT1_P00492_66_EMGGHHIVALCVLK (UniProt P00492). Kind of experiment: probe-labelled cysteine peptide fold change vs DMSO (competition) (log2 fold change); higher = less target engagement (more negative = stronger competition). The following applies: THP-1, incubation time: 4 h.

Molecules are shown by their SMILES. About 21,000 targets were measured; listed, in parts, are those with the largest changes and a random draw of the rest.

Here are results for one compound from the supplement of paper PMC12067093, “Discovery and optimisation of a covalent ligand for TRIM25 and its application to targeted protein ubiquitination” (Chemical Science, 2025).
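Also: competitive chemoproteomic profiling in live THP-1 cells with an iodoacetamide desthiobiotin (IA-DTB) probe, comparing probe-labelled peptide intensities in compound-treated cells against DMSO-treated controls.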

Sequence of UniProt P00492 (P00492 whole entry, looked up): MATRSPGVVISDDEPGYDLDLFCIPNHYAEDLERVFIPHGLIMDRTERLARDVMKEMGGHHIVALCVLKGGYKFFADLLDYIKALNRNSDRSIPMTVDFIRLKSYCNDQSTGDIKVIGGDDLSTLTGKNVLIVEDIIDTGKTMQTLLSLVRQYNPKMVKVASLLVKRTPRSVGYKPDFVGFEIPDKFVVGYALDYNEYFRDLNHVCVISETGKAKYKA

In the case of `CC1Cc2ccccc2N1C(=O)C1CCCN(C(=O)CCl)C1` (mixture of isomers) [TRIM25 ligand 11 (diastereomer mixture)], the “probe-labelled cysteine peptide fold change” value is, setting by setting: (10 µM) -0.135; (50 µM) 0.123.
